USP30 block – inhibitors of human USP30 deubiquitinase; Q70CQ3; purified USP30, Ub-rhodamine cleavage fluorescence; inhibition, % at 25 µM; 47,000 tested, 5.3% active; AID 1645860
Target sequence (Q70CQ3 whole entry, looked up): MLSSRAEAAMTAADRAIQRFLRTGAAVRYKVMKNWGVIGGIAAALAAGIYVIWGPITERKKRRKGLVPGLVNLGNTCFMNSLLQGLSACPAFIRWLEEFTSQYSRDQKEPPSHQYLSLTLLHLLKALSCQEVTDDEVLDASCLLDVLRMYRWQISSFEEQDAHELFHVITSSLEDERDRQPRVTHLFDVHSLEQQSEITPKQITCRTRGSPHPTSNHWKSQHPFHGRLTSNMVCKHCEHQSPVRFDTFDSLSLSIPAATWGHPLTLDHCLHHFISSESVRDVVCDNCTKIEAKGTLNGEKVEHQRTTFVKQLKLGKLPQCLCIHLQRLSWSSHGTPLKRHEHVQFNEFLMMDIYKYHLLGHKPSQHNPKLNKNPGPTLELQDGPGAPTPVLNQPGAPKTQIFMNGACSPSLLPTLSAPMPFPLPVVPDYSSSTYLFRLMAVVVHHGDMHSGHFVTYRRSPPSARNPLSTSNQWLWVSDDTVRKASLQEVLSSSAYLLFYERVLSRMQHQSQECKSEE
OTUD3 block – inhibitors of human OTUD3 deubiquitinase | Q5T2D3 | purified OTUD3, Ub-rhodamine fluorescence, 2 h | inhibition, % at 25 µM | 47,000 tested, 0.7% active
USP17 block – human USP17-like deubiquitinase inhibition. A8MUK1. purified USP17, Ub-rhodamine cleavage fluorescence, 3 h. inhibition, % at 50 µM. 47,000 tested, 6.5% active. AID 1645855
USP28 block – inhibitors of human USP28 deubiquitinase; Q96RU2; inhibition, % at 25 µM; 47,000 tested, 3% active; purified USP28, Ub-rhodamine cleavage fluorescence, 30 min
* = called active by the depositor. A selection: hits, their analogues and other compounds. The true share with any hit is near 12%. Rule as the data show it: active = inhibition above about 30%; inactive = the rest.

How did CN1CCN(CCNC(=O)CCc2nnc3ccc(N4CCCC4)nn23)CC1 do in these assays?
USP30 block: -77.6; OTUD3 block: -20.7; USP17 block: -26.8; USP28 block: -24.3

What do the screens show for `O=C(CN1CC(c2nc(-c3ncccn3)no2)C1)Nc1ccc(F)c(Cl)c1`?
USP30 block: 7.5; OTUD3 block: 0.4; USP17 block: -11.8; USP28 block: 0.2

What do the screens show for `Cc1ccc(C(C)C)cc1OCCOCCN1CCNCC1`?
USP30 block: 26.8; OTUD3 block: 10.3; USP17 block: -11.4; USP28 block: 59.5*

Results for COc1cc(Cl)ccc1Nc1ncc(C(=O)Nc2cc(OC)c(OC)c(OC)c2)c2ccccc12 ?
USP30 block: -3.9; OTUD3 block: 6.2; USP17 block: 93.8*; USP28 block: -1.1

What do the screens show for `COc1ccc(C(=O)NCc2csc3ccccc23)cc1`?
USP30 block: 64.2*; OTUD3 block: 25.2; USP17 block: 23.9; USP28 block: 34.7*

What do the screens show for `Cc1ccc(C(=O)Nc2nccnc2C(=O)NCc2ccccc2)cc1`?
USP30 block: 17.9; OTUD3 block: 3.9; USP17 block: 6.1; USP28 block: 7.8

What do the screens show for `COc1cccc(NC(=O)Cn2c(-n3nc(C)cc3C)nc3c(c2=O)CCC3)c1`?
USP30 block: 14.4; OTUD3 block: 5.5; USP17 block: 5.1; USP28 block: 2.5

How did CC1CCCCN1S(=O)(=O)c1ccc2nc(N3CCOCC3)ccc2c1 (stereo unspecified) do in these assays?
USP30 block: -3.5; OTUD3 block: -13.3; USP17 block: -6.0; USP28 block: -6.3

What do the screens show for `c1cnc(N2CCN(c3ncnc4c3nc3n4CCCCC3)CC2)nc1`?
USP30 block: 16.1; OTUD3 block: 8.7; USP17 block: 1.7; USP28 block: 8.8

How did CC(=O)c1oc2nc3c(c(-c4ccc(Cl)cc4)c2c1N)CCc1ccccc1-3 do in these assays?
USP30 block: -158.0; OTUD3 block: 37.4*; USP17 block: 38.4*; USP28 block: 9.4

Results for CC1CCc2noc(C3CCN(C(=O)CN(C)C(=O)c4ccco4)CC3)c2C1 (stereo unspecified) ?
USP30 block: 4.4; OTUD3 block: 1.9; USP17 block: -3.1; USP28 block: 3.4

How did O=C(O)CNC(=O)[C@H](Cc1ccccc1)NC(=O)N1CCn2c1nc1ccccc12 do in these assays?
USP30 block: 2.1; OTUD3 block: 5.3; USP17 block: 1.8; USP28 block: 4.5

How did Cc1cc2nc(NC(=O)NC3CCCCC3)sc2cc1C do in these assays?
USP30 block: 35.8*; OTUD3 block: 24.9; USP17 block: -39.0; USP28 block: 13.6

How did Cc1cccc(-c2noc(CCn3c(=O)[nH]c4ccccc4c3=O)n2)c1 do in these assays?
USP30 block: 17.8; OTUD3 block: 5.2; USP17 block: 61.0*; USP28 block: 30.4*

How did CN1CCC(N2CCC[C@H]2c2nc(-c3ccc(N4CCOCC4)nc3)no2)CC1 do in these assays?
USP30 block: -26.6; OTUD3 block: -16.1; USP17 block: -23.3; USP28 block: -22.8

How did CC(C)NC(=O)N1CC(=O)N2CC[C@@H](CC(=O)N3CCOCC3)[C@@H](CCCOc3ccccc3C1)C2 do in these assays?
USP30 block: 100.0*; OTUD3 block: 5.6; USP17 block: 75.1*; USP28 block: 72.0*

What do the screens show for `O=C(NC1CCCC1)C1CC(=O)N(c2cccc(-c3noc(-c4cccs4)n3)c2)C1` (stereo unspecified)?
USP30 block: -40.6; OTUD3 block: 0.4; USP17 block: 60.9*; USP28 block: -1.4

How did COc1ccccc1-c1nnc(SCC(=O)c2ccc3c(c2)NC(=O)CO3)n1Cc1ccco1 do in these assays?
USP30 block: -16.4; OTUD3 block: -3.3; USP17 block: 37.0*; USP28 block: 4.5

Results for Cn1cc(CN2CC[C@H]3O[C@@H](C(=O)Nc4cccnc4)CC[C@H]32)cn1 ?
USP30 block: -14.2; OTUD3 block: -7.0; USP17 block: -14.8; USP28 block: -10.2

What do the screens show for `COc1ccccc1/C=C1\CCn2c1nc1scc(-c3ccccc3)c1c2=O`?
USP30 block: -110.7; OTUD3 block: 0.0; USP17 block: 5.2; USP28 block: 4.0

Results for O=C(c1ccc(Cl)cc1)N1CCOC(c2ccccc2)C1 (stereo unspecified) ?
USP30 block: 10.8; OTUD3 block: 6.0; USP17 block: 13.7; USP28 block: 3.9

What do the screens show for `COc1cccc(Cc2nc(-c3cn(-c4ccccc4)nn3)no2)c1`?
USP30 block: -59.2; OTUD3 block: -15.3; USP17 block: -3.7; USP28 block: -30.3

What do the screens show for `N#Cc1c(-c2ccccc2)noc1/C=C/Nc1cccc(C(F)(F)F)c1`?
USP30 block: -7.7; OTUD3 block: -0.1; USP17 block: -5.1; USP28 block: -1.3
